Bioassay records from PubChem.
A selection: hits, their analogues and other compounds. The true share with any hit is near 2.7%.
SENP8 block-1 = inhibitors of human SENP8 protease. purified SENP8, Z-RLRGG-aminoluciferin cleavage, luminescence. inhibition, % at 10 µM. Q96LD8. actives 1.2% (n = 330,000). AID 2540; in the data active = inhibition above about 50%
Target sequence (Q96LD8 whole entry, looked up): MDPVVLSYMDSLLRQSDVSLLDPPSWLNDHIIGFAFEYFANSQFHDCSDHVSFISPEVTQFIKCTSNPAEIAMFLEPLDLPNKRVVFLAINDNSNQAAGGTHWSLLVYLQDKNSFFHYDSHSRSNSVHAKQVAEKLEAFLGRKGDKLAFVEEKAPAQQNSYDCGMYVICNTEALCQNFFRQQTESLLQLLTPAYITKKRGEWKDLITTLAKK
SENP8 block-2 = inhibitors of human SENP8 protease. actives 0.64% (n = 360,000). Q96LD8. inhibition, % at 20 µM. recombinant SENP8, Nedd8 substrate fluorescence; in the data active = inhibition mostly above about 40%, no sharp cut-off; inactive = mostly below about 27%
HSP90 inh = blocks HSP90-mediated luciferase refolding in reticulocyte lysate | Rabbit reticulocyte lysate, luciferase refolding luminescence, 3 h | inhibition, % at 5.6 µM | actives 0.91% (n = 290,000);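 active = inhibition above the screen-wide mean plus 3 SD, computed separately per campaign, cut at about 16% in these data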;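 note: inhibitors lower the luminescence because luciferase stays unfolded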
SENP6 inh = inhibitors of human SENP6 protease | Q9GZR1 | Recombinant SENP6 catalytic domain, aminoluciferin luminescence | inhibition, % at 10 µM | actives 1.8% (n = 330,000) | AID 2599;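 active = inhibition above about 50% at the single tested dose, limit read from the data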
SENP7 inh = inhibitors of human SENP7 protease. recombinant SENP7, Z-RLRGG-aminoluciferin luminescence, 40 min. inhibition, % at 5 µM. actives 1.5% (n = 330,000). AID 434973;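 active = inhibition above about 50% at the single test dose, limit read from the data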
SENP8 confirm = confirmation of human SENP8 protease inhibitors; shares compounds with SENP7 inh; Recombinant SENP8, Z-RLRGG-aminoluciferin luminescence, 60 min; inhibition, % at 12.5 µM; actives 40% (n = 6,200); AID 488912;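 active = mean inhibition across replicates above about 50%, limit read from the data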
SENP6 conf = human SENP6 inhibition, confirmed. shares compounds with SENP7 inh. recombinant SENP6, Z-RLRGG-aminoluciferin luminescence. inhibition, % at 12.5 µM. actives 58% (n = 6,200). AID 488915
SENP7 conf = confirmation of human SENP7 protease inhibitors; actives 69% (n = 6,200); recombinant SENP7, Z-RLRGG-aminoluciferin luminescence, 40 min; shares compounds with SENP7 inh; inhibition, % at 12.5 µM
Casp3 SENP sel = inhibits human caspase-3 in SENP selectivity test. shares compounds with SENP7 inh. purified caspase-3, Z-DEVD-aminoluciferin luminescence, 60 min. inhibition, % at 12.5 µM. actives 60% (n = 6,200). AID 488918;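 active = mean inhibition above about 50%, limit read from the data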
Target sequence (P42574 28-227 limits assumed): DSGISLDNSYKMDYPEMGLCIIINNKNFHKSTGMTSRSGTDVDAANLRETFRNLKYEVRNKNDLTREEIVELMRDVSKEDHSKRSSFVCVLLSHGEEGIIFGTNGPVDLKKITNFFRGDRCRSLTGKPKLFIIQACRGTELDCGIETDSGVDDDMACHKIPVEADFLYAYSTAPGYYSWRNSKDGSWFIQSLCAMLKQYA
Luc interf = counter-screen for SENP inhibitors: luminescence interference. shares compounds with SENP7 inh. Pre-incubated SENP8/Z-RLRGG-aminoluciferin, luciferase luminescence interference. inhibition, % at 12.5 µM. actives 39% (n = 6,200);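 active = mean inhibition above about 50% when retested at one dose, limit read from the data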
Of the large screens only hits and unclear results are named; the others gave an inactive call (follow-up assays come after a bar, where shown).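 Rule for the calls, unless noted: active = mean inhibition above about 50% in the one-dose retest (limit read from the data); inactive = the rest.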

COc1cccc(CNc2ccc(Br)cn2)c1O	none
O=C(Nc1sc2c(c1C(=O)O)CCCC2)c1cccs1	SENP8 block-1 85, SENP6 inh 93, SENP7 inh 56 | SENP8 confirm inactive | SENP6 conf 90 | SENP7 conf 98 | Casp3 SENP sel 86 | Luc interf 90
CC(=O)c1cccc(NC(=O)N(c2ccccc2)c2ccccc2)c1	none
Brc1ccc(/C=N/Nc2ccccn2)cc1	SENP7 inh 65 | SENP8 confirm inactive | SENP6 conf inactive | SENP7 conf 86 | Casp3 SENP sel inactive | Luc interf inactive
Cc1nc2cc(C)c(C)cc2s1	none
CC1(NC(=O)Nc2cccc3ccccc23)CCS(=O)(=O)C1 (stereo not drawn)	none
CC(=O)c1c2c3c(cccc3n(C)c1=O)C(=O)c1ccccc1-2	none (no result: SENP8 block-2)
O=C(COC(=O)c1cccnc1Nc1ccccc1F)NC1CC1	none
O=C(N/N=C/c1c[nH]c2ccccc12)c1ccc2c(c1)OCCO2	SENP6 inh 54 | SENP8 confirm inactive | SENP6 conf inactive | SENP7 conf 77 | Casp3 SENP sel 55 | Luc interf 60
O=C(O)COc1ccc(/C=C/c2nc(-c3ccccc3O)n[nH]2)cc1	SENP8 block-1 67, SENP6 inh 87, SENP7 inh 69 | SENP8 confirm 84 | SENP6 conf 82 | SENP7 conf 96 | Casp3 SENP sel 71 | Luc interf 83
Fc1ccc(/C=N/Nc2ccccn2)cc1	SENP6 inh 66, SENP7 inh 64 | SENP8 confirm inactive | SENP6 conf inactive | SENP7 conf 82 | Casp3 SENP sel 56 | Luc interf inactive
CC(C)(C)C(=O)Nc1ccc(C(=O)Nc2cccc(Oc3ccc(C(=O)O)c(C(=O)O)c3)c2)cc1	none
CC1CCCC(C)N1CCNC(=O)Cn1nc(-c2ccccc2)ccc1=O (stereo not drawn)	none
COc1ccc(-c2cc3nc(C)n(N)c(=O)c3s2)cc1	SENP8 block-1 97, HSP90 inh 85, SENP6 inh 99, SENP7 inh 100 | SENP8 confirm 99 | SENP6 conf 100 | SENP7 conf 103 | Casp3 SENP sel 98 | Luc interf 99
Cc1occc1C(=O)Nc1cccc(C(=O)O)c1	SENP8 block-1 91, SENP6 inh 96, SENP7 inh 96 | SENP8 confirm 95 | SENP6 conf 95 | SENP7 conf 101 | Casp3 SENP sel 72 | Luc interf 93
CN(C)c1ccc(/C=C/C(=O)c2ccc3c(c2)OCO3)cc1	SENP8 block-1 88.5, SENP6 inh 90.6, SENP7 inh 88.1 (no result: HSP90 inh) | SENP8 confirm 95.1 | SENP6 conf 94.4 | SENP7 conf 100.6 | Casp3 SENP sel 83.3 | Luc interf 66.1
CCN1CCN(C2=C(NS(=O)(=O)c3ccc(Br)cc3)C(=O)c3ccccc3C2=O)CC1	SENP6 inh 64 | SENP8 confirm inactive | SENP6 conf inactive | SENP7 conf inactive | Casp3 SENP sel inactive | Luc interf inactive
CCN(CC)CCNC(=O)c1ccc(NC(=O)c2cc(S(=O)(=O)N3CCCCC3)ccc2C)cc1	none (no result: HSP90 inh)
O=C(NCC1CCCO1)c1cn(Cc2ccccc2)nc1-c1ccccc1 (stereo not drawn)	none (no result: HSP90 inh)
Cc1c(C=O)c(Cl)n(C)c(=O)c1C#N	SENP7 inh 74 | SENP8 confirm inactive | SENP6 conf inactive | SENP7 conf inactive | Casp3 SENP sel inactive | Luc interf inactive
O=[N+]([O-])c1ccccc1/C=C\C=N\N1CCN(c2ccccc2)CC1	none
CCOC(=O)/C(N=Nc1ccc(C(=O)O)cc1[N+](=O)[O-])=C(\C)O	none
COCCNc1c(-c2ccc(O)cc2)nc2ccc(Cl)cn12	none
